Screening data: PubChem, National Center for Advancing Translational Sciences (NCATS)
ALDH1A1 inh = qHTS Assay for Inhibitors of Aldehyde Dehydrogenase 1 (ALDH1A1); Potency, µM (highest dose often 75.3 µM), inactives show top-dose activity, negative = inhibition, most hits filed as inhibitors; 220,000 compounds, 7.3% hits; Purified ALDH1A1, NADH fluorescence, propionaldehyde substrate; AID 1030, 2008; active = well fitted inhibition curve with a large enough effect, not every such curve was filed as active; inconclusive = small, poorly fitted or top-dose-only effect, or another doubt; inactive = no such curve, though single readings can be large or run the other way;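 also: potency is read from the fitted curve at half-maximal effect; plate controls were no enzyme wells and a reference inhibitor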
Target sequence (P00352 whole entry, looked up): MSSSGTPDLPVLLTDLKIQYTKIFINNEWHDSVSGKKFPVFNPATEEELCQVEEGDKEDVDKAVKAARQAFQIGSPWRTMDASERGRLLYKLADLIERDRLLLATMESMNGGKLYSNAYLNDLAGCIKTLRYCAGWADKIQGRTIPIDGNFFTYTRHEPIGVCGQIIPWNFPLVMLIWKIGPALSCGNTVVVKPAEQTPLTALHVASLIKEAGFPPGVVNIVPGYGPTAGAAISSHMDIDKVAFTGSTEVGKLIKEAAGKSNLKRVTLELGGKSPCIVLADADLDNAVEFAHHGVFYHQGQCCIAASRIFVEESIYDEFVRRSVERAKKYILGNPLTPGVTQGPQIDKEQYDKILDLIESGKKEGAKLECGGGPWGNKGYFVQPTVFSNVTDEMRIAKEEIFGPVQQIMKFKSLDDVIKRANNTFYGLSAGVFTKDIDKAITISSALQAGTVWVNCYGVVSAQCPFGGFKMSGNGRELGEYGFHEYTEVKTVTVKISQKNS
HPGD block = qHTS Assay for Inhibitors of HPGD (15-Hydroxyprostaglandin Dehydrogenase) | AID 894, 2007 | purified HPGD, NADH fluorescence kinetic, PGE2 substrate | Potency, µM, without a hit: at the highest dose activity change, negative = inhibition, actives largely listed as inhibitors | 15-hydroxyprostaglandin dehydrogenase [NAD(+)] (Homo sapiens), P15428 | 150,000 compounds, 4.3% hits; active = well fitted inhibition curve with a large enough effect, not every such curve was filed as active; inconclusive = small, poorly fitted or top-dose-only effect, or another doubt; inactive = no such curve, though single readings can be large or run the other way; also: potency is read from the fitted curve at half-maximal effect; % is scaled to controls: 0 for no effect and ±100 for the full control effect
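20 nM HPGD preincubated 15 min at room temperature with compound in 50 mM Tris-HCl pH 8, 0.01% Tween 20. Started with 1 mM NAD+ and 30 uM prostaglandin E2; NADH fluorescence (360/450 nm) read 5 times over 30-s intervals, last minus first.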
HTT cytoprotect = qHTS Multiplex Assay to Identify Dual Action Probes in a Cell Model of Huntington: Cytoprotection (ATP); Potency, µM (top dose mostly 56.4 µM), for inactives: cytoprotection (ATP increase), most hits filed as activators; PC12 HTT-Q103 induced, cytoprotection, ATP luminescence, 40 h; 230,000 compounds, 0.14% hits; AID 1471, 2008; also: potency is read from the fitted curve at half-maximal effect; % of control where 0% means no effect; nearly all actives have a fitted effect of over 45% in size
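Stable PC12 Q103-GFP cells in serum-supplemented, phenol red-free DMEM; induction by tebufenozide at 100 nM final; compound dose series; cell viability quantified luminescently from ATP.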
HttQ103 aggreg = qHTS Multiplex Assay to Identify Dual Action Probes in a Cell Model of Huntington: Aggregate Formation (GFP) | Potency, µM (top dose mostly 46.1 µM), inactives show at the top dose activity change, negative = inhibition, most hits filed as inhibitors | AID 1688, 2009 | 220,000 compounds, 1.1% hits | PC12 HttQ103-GFP aggregates, Acumen cytometry, 40 h; also: potency is read from the fitted curve at half-maximal effect; % is scaled to controls: 0 for no effect and ±100 for the full control effect; nearly all actives have a fitted effect of over 60% in size
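PC12 cells with ecdysone-inducible HTT exon1 Q103-GFP, induced by 100 nM tebufenozide, given compounds in a concentration series. GFP aggregates (1–25 um, 6 SD above background) counted in lysates by laser-scanning cytometry, 488 nm excitation.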
IMPase cell inh = qHTS Assay for Identifying the Cell-Membrane Permeable IMPase Inhibitors; CHO-M1 cells, IP1 accumulation, HTRF TR-FRET ratio; Inositol monophosphatase 1 (Rattus norvegicus), P97697; inhibition (IP1 accumulation), % at 46.1 µM; AID 901, 2007; 120,000 tested, under 10 active; active = well fitted curve in the direction sought with a large enough effect in the signal ratio, not every such curve was filed as active; inconclusive = small, poorly fitted or top-dose-only effect, or a change in a side signal; inactive = no such curve, though single readings can be large or run the other way; the % refers to the signal ratio;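 also: cells stimulated with carbachol in lithium chloride buffer; plate controls were DMSO basal wells for no effect and reference inhibitor wells for full effect; higher means more IMPase inhibition seen as more IP1 and lower FRET ratio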
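Carbachol-driven Gq signalling in CHO-M1 cells (2000/well) generates IP1. Compounds that block IMPase raise IP1 and so reduce the FRET signal from Eu-anti-IP1 and d2-IP1 after a 10 min room-temperature lysis.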
IMPase Li cell = qHTS Assay for Identifying the Cell-Membrane Permeable IMPase Inhibitors: Potentiation with Lithium; AID 1457, 2008; Potency, µM (series often up to 59.4 µM), inactives show top-dose activity, negative = IMPase inhibition, hits mostly inhibitors; CHO-M1 cells, IP1 TR-FRET (IP-One), carbachol + lithium; 210,000 compounds, 0.35% hits;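 also: IP1 builds up when IMPase is blocked and the TR-FRET signal falls; potency is read from the fitted curve at half-maximal effect; plate controls were basal vehicle for no effect and high inhibitor control for full effect; nearly all actives have a fitted effect of over 50% in size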
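CHO-M1, 2000 cells/well, 16–30 h culture; cpd + low Li+, 30 min 37C; lysis with d2-IP1/Eu-anti-IP1 Ab, 10 min RT; TR-FRET 665/620 ratio and 620 channel; AC50 via Hill.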
* marks the source's active call; other numbers are inactive results; ? = inconclusive; . = not tested or not shown; [ ] = remark or other dose. The list is not random: actives were taken first. Their share in the collection is about 9.4%. Unless noted, calls follow the shape of the dose curve; as a rule, active = well fitted curve in the direction sought with a large enough effect; inconclusive = small, poorly fitted or top-dose-only effect, or another doubt; inactive = no such curve, though single readings can be large; an effect the other way counts as inactive or inconclusive.

SMILES	ALDH1A1 inh	HPGD block	HTT cytoprotect	HttQ103 aggreg	IMPase cell inh	IMPase Li cell
CC(C)=NOCc1cccc(-c2cc(-c3ccccc3)no2)c1	2%[13.5 µM]	.	-6%[10 µM]	.	.	.
CCOc1ccc(C2C(C#N)=C(N)Oc3cc(C)n(Cc4ccco4)c(=O)c32)cc1OC (stereo not drawn)	?	-6%	-17%	15%	?	8%[38.3 µM]
CC1=C(C(=O)Nc2ccc(Cl)cc2)C(c2cccs2)n2nnnc2N1 (stereo not drawn)	5µM*	-10%	-10%	-10%	-2	-3%[38.3 µM]
CN(C)CCCCl	8%	-1%	-1%	.	.	-14%
COc1ccc(Cc2nc(=S)[nH][nH]2)cc1Br	6.3µM*	.	-3%	24%	.	5%
O=C(c1cc(-c2ccco2)on1)N1CCCc2ccccc21	8.9µM*	-22%	0%	29%	6	-6%[38.3 µM]
COc1ccc(OC)c(NC(=O)c2cc(S(=O)(=O)NCc3ccco3)ccc2F)c1	22µM*	?	-1%	13%	8	0%[38.3 µM]
COc1ccccc1C(=O)Nc1ccc(S(=O)(=O)Nc2ncccn2)cc1	.	.	.	.	-7	.
N#CCCCS(=O)(=O)c1nnnn1-c1ccc(F)cc1Br	18µM*	-10%	7.1µM*	.	.	8%
O=C(Oc1ccccc1)c1ccc(NC(=O)c2ccco2)cc1	18µM*	13µM*	0%[0.074 µM]	2%	.	4%
Cc1c(N2C(=O)/C(=C\C3CC=CCC3)SC2=S)c(=O)n(-c2ccccc2)n1C (stereo not drawn)	1.3µM*	.	?	-33%	.	25%
Cn1c(=O)c2c(nc(CN3CCOCC3)n2CCc2ccccc2)n(C)c1=O	7.1µM*	-5%	-2%	14%	0	-8%[38.3 µM]
Cc1ccc(N=c2ssnc2Cl)cc1	2.2µM*	2.8µM*	-3%	12%	?	-12%[38.3 µM]
NNC(=O)c1ccc(COc2cccc3cccnc23)cc1	14µM*	.	17%[10 µM]	-4%	.	-3%
CCCOc1ccc(C(=O)NNC(=S)NC(=O)c2cc(-c3ccccc3)nc3ccccc23)cc1	-10%	-9%	16%	7.1µM*	-1	3%[38.3 µM]
O=C(Cc1ccccc1)NNC(=O)Nc1ccc(Cl)c(Cl)c1	4%	-2%	0%[10 µM]	?	7	-1%
C=CCn1c(SCC(=O)Nc2ccc(F)cc2)nc2cc(C(=O)O)ccc2c1=O	-15%	.	-13%	-4%	.	3%
CCCCCSc1nnc(-c2ccccc2N)c(=O)[nH]1	-2%	0%	.	2%	.	-3%
N#Cc1cc2ccccc2nc1SCC(=O)Nc1ccc(S(=O)(=O)N2CCCC2)cc1	10µM*	-13%	20%	-11%	5	7%[38.3 µM]
C/C(=N\Nc1ccc(Cl)cc1)c1c(O)cc(C)oc1=O	7.9µM*	.	4%[10 µM]	-1%	.	-2%
COc1cccc(CNC(=O)CCC2CCCN(C(=O)c3cccc4c(C)c(C)[nH]c34)C2)c1 (stereo not drawn)	28µM*	.	5%	-1%	.	.
COC(=O)N1CCC2(CC1)CN(C(=O)Nc1ccc(OC)cc1)C2	3%	-2%	2%	.	.	-6%
CCCCCCCC/C=C\CCCCCCCC(=O)N[C@@H](CO)Cc1ccc(O)cc1	-4%	-8%	13%	.	0	5%
CCOC(=O)Cc1nnc2c(Nc3ccc(C)cc3)nc3nonc3n12	?	-10%	16%[10 µM]	-12%	2	2%[38.3 µM]
